Results filed as inconclusive are left out. Where a call stands in place of a potency, no number is given. Calls of active or inactive are those of the source. Calls come from the whole dose curve; as a rule, active = well fitted inhibition curve with a large enough effect; inconclusive = small, poorly fitted or top-dose-only effect; inactive = flat fitted curve, though single readings scatter.
Key:
Assay in all cases: qHTS profiling for inhibitors of Plasmodium falciparum proliferation (AID 504749); note: nearly all actives have a fitted effect of over 60% in size
Conditions in all cases: P. falciparum in erythrocytes, SYBR Green DNA, 72 h; series mostly up to 28.7 µM
FAB9 = tested on: FAB9
In short: (§1)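 Infected RBCs, 0.3% parasitemia/2.5% Hct final; cpd 72 h, 37 C, 5% CO2; lysis buffer with saponin/triton/SYBR Green I, o/n RT dark; FI 485/535; norm. to artemisinin (0.29 uM) and DMSO.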

GB4 = tested on: GB4
In short: as §1

HB3 = tested on: HB3
In short: as §1

ICS = tested on: ICS
In short: as §1

JCK = tested on: JCK
In short: as §1

N140 = tested on: N140
In short: as §1

P93_24 = tested on: P93_24
In short: as §1

P94_40 = tested on: P94_40
In short: as §1

PAD = tested on: PAD
In short: as §1

PC15 = tested on: PC15
In short: as §1

PC26 = tested on: PC26
In short: as §1

PC49 = tested on: PC49
In short: as §1

SC27B = tested on: SC27B
In short: as §1

TAB109 = tested on: TAB109
In short: as §1

TAB113 = tested on: TAB113
In short: as §1

TAB165 = tested on: TAB165
In short: as §1

W2 = tested on: W2
In short: as §1
Potency is the fitted concentration of half-maximal effect.

SMILES	Potency (FAB9)	Potency (GB4)	Potency (HB3)	Potency (ICS)	Potency (JCK)	Potency (N140)	Potency (P93_24)	Potency (P94_40)	Potency (PAD)	Potency (PC15)	Potency (PC26)	Potency (PC49)	Potency (SC27B)	Potency (TAB109)	Potency (TAB113)	Potency (TAB165)	Potency (W2)
O=C1CCCCC1CN1CCCCC1 (stereo not given)	inactive	inactive	inactive	inactive	inactive	inactive	inactive	inactive	inactive	inactive	inactive	inactive	inactive	inactive	inactive	inactive	inactive
O=C(O)C(Cl)(Cl)Cl	inactive	inactive	inactive	inactive	inactive	inactive	inactive	inactive	inactive	inactive	inactive	inactive	inactive	inactive	inactive	inactive	inactive
CCC1(c2ccccc2)C(=O)NC(=O)NC1=O	inactive	inactive	inactive	inactive	inactive	inactive	inactive	inactive	inactive	inactive	inactive	inactive	inactive	inactive	inactive	inactive	inactive
CC(Cc1ccccc1)NC=O (stereo not given)	inactive	inactive	inactive	inactive	inactive	inactive	inactive	inactive	inactive	inactive	inactive	inactive	inactive	inactive	inactive	inactive	inactive
Oc1cccc[c]1[Hg][Cl]	10 µM (active)	4.26 µM (active)	10 µM (active)	5.01 µM (active)	12.6 µM (active)	5.01 µM (active)	6.31 µM (active)	5.01 µM (active)	5.62 µM (active)	10 µM (active)	12 µM (active)	14.1 µM (active)	10 µM (active)	3.98 µM (active)	10 µM (active)	7.94 µM (active)	4.78 µM (active)
CC(=O)OO	inactive	inactive	inactive	inactive	inactive	inactive	inactive	inactive	inactive	inactive	inactive	inactive	inactive	inactive	inactive	inactive	inactive
NCC(O)c1cccc(O)c1 (stereo not given)	inactive	inactive	inactive	inactive	inactive	inactive	inactive	inactive	inactive	inactive	inactive	inactive	inactive	inactive	inactive	inactive	inactive
O=[N+]([O-])c1ccccc1	inactive	inactive	inactive	inactive	inactive	inactive	inactive	inactive	inactive	inactive	inactive	inactive	inactive	inactive	inactive	inactive	inactive
Clc1ccccc1Cl	inactive	inactive	inactive	inactive	inactive	inactive	inactive	inactive	inactive	inactive	inactive	inactive	inactive	inactive	inactive	inactive	inactive
CC(=O)OC1CN2CCC1CC2 (stereo not given)	inactive	inactive	inactive	inactive	inactive	inactive	inactive	inactive	inactive	inactive	inactive	inactive	inactive	inactive	inactive	inactive	inactive
CCC1(C)CC(=O)NC(=O)C1	inactive	inactive	inactive	inactive	inactive	inactive	inactive	inactive	inactive	inactive	inactive	inactive	inactive	inactive	inactive	inactive	inactive
COC1=CC=C2[C@H]3Cc4ccc(OC)c5c4[C@@]2(CCN3C)[C@H]1O5	inactive	inactive	inactive	inactive	inactive	inactive	inactive	inactive	inactive	inactive	inactive	inactive	inactive	inactive	inactive	inactive	
O=[N+]([O-])c1ccc(F)c([N+](=O)[O-])c1	inactive	inactive	inactive	inactive	inactive	inactive	inactive	inactive	inactive	inactive	inactive	inactive	inactive	inactive	inactive	inactive	inactive
CCOC(=O)c1ccccc1C(=O)OCC	inactive	inactive	inactive	inactive	inactive	inactive	inactive	inactive	inactive	inactive	inactive	inactive	inactive	inactive	inactive	inactive	inactive
O=C1C2CC=CCC2C(=O)N1SC(Cl)(Cl)Cl (stereo not given)	inactive	inactive	inactive	inactive	inactive	inactive	inactive	inactive	inactive	inactive	inactive	inactive	inactive	inactive	inactive	inactive	
O=C(NCNC(=O)NC1C(=O)NC(=O)N1CO)NC1C(=O)NC(=O)N1CO (stereo not given)	inactive	inactive	inactive	inactive	inactive	inactive	inactive	inactive	inactive	inactive	inactive	inactive	inactive	inactive	inactive	inactive	inactive
C[N+]1(C)C2CCC1CC(OC(=O)c1c[nH]c3ccccc13)C2 (stereo not given)	inactive	inactive	inactive	inactive	inactive	inactive	inactive	inactive	inactive	inactive	inactive	inactive	inactive	inactive	inactive	inactive	inactive

SMILES	Potency (FAB9)	Potency (GB4)	Potency (HB3)	Potency (ICS)	Potency (JCK)	Potency (N140)	Potency (P93_24)	Potency (P94_40)	Potency (PAD)	Potency (PC15)	Potency (PC26)	Potency (PC49)	Potency (SC27B)	Potency (TAB109)	Potency (TAB113)	Potency (TAB165)	Potency (W2)
Cn1sc(Cl)cc1=O	inactive	inactive	inactive	inactive	inactive	inactive	inactive	inactive	inactive	inactive	inactive	inactive	inactive	inactive	inactive	inactive	inactive
O=C(OCCN1CCCCC1)C(O)(c1ccccc1)c1ccccc1	inactive	inactive	inactive	inactive	inactive	inactive	inactive	inactive	inactive	inactive	inactive	inactive	inactive	inactive	inactive	inactive	inactive
C#CC(C)(O)CC (stereo not given)	inactive	inactive	inactive	inactive	inactive	inactive	inactive	inactive	inactive	inactive	inactive	inactive	inactive	inactive	inactive	inactive	inactive
ClCC1CO1 (stereo not given)	inactive	inactive	inactive	inactive	inactive	inactive	inactive	inactive	inactive	inactive	inactive	inactive	inactive	inactive	inactive	inactive	inactive
O=CC=O	inactive	inactive	inactive	inactive	inactive	inactive	inactive	inactive	inactive	inactive	inactive	inactive	inactive	inactive	inactive	inactive	inactive
COc1ccc(OC)c(C(O)C(C)N)c1 (stereo not given)	inactive	inactive	inactive	inactive	inactive	inactive	inactive	inactive	inactive	inactive	inactive	inactive	inactive	inactive	inactive	inactive	inactive
N#CN	inactive	inactive	inactive	inactive	inactive	inactive	inactive	inactive	inactive	inactive	inactive	inactive	inactive	inactive	inactive	inactive	inactive
[N-]=[N+]=CC(=O)OCC(N)C(=O)O (stereo not given)	inactive	inactive	inactive	inactive	inactive	inactive	inactive	inactive	inactive	inactive	inactive	inactive	inactive	inactive	inactive	inactive	inactive
Clc1ccc(Cl)cc1	inactive	inactive	inactive	inactive	inactive	inactive	inactive	inactive	inactive	inactive	inactive	inactive	inactive	inactive	inactive	inactive	inactive
CCC(C)(S(=O)(=O)CC)S(=O)(=O)CC	inactive	inactive	inactive	inactive	inactive	inactive	inactive	inactive	inactive	inactive	inactive	inactive	inactive		inactive	inactive	inactive
O[C@H]1[C@H]2[C@H](O)CCCN2C[C@H]1O	inactive	inactive	inactive	inactive	inactive	inactive	inactive	inactive	inactive	inactive	inactive	inactive	inactive	inactive	inactive	inactive	inactive
O=C(NC(=O)c1c(F)cccc1F)Nc1ccc(Cl)c(Oc2ncc(C(F)(F)F)cc2Cl)c1	inactive	inactive	inactive	inactive	inactive	inactive	inactive	inactive	inactive	inactive	inactive	inactive	inactive	inactive	inactive		inactive
O=C(CCl)c1ccc(Oc2ccc(C(=O)CCl)cc2)cc1	inactive	inactive	inactive	inactive	inactive	inactive	inactive	inactive	inactive	inactive	inactive	inactive	inactive	inactive	inactive	inactive	inactive
FC(F)OC(F)(F)C(F)Cl (stereo not given)	inactive	inactive	inactive	inactive	inactive	inactive	inactive	inactive	inactive	inactive	inactive	inactive	inactive	inactive	inactive	inactive	inactive
c1csc(C2(N3CCCCC3)CCCCC2)c1	inactive	inactive	inactive	inactive	inactive	inactive	inactive	inactive	inactive	inactive	inactive	inactive	inactive	inactive	inactive	inactive	9.53 µM (active)
COC([CH2][Hg])CNC(=O)c1ccccc1OCC(=O)O (stereo not given)	inactive	inactive	inactive	inactive	inactive	inactive	inactive	inactive	inactive	inactive	inactive	inactive	inactive		inactive	inactive	inactive
CCCCCl	inactive	inactive	inactive	inactive		inactive	inactive	inactive	inactive	inactive		inactive	inactive	inactive	inactive	inactive	
